Screens deposited in PubChem BioAssay by National Center for Advancing Translational Sciences (NCATS).
TDP1 cell CPT – growth inhibition of DT40 Tdp1-/-;hTDP1 cells with camptothecin (screen for TDP1 inhibitors). chicken DT40 Tdp1-/-;hTDP1 cells + 20 nM CPT, ATP luminescence, 48 h. Potency, µM (highest dose often 46.2 µM), for inactives: top-dose activity change, negative = growth inhibition, actives largely listed as inhibitors. 420,000 tested, 12% active. AID 686979; note: % is set by controls: 0 for no effect and ±100 for the full control effect; nearly all actives have a fitted effect of over 55% in size
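Chicken DT40 Tdp1-/- cells stably complemented with human TDP1 were seeded at 400 cells/well in medium containing 20 nM camptothecin, exposed to pin-transferred compounds, and grown at 37 °C for at least 48 hr. Viability was read as ATP luminescence.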
DT40 TDP1 no CPT – qHTS for Inhibitors of human tyrosyl-DNA phosphodiesterase 1 (TDP1): qHTS in cells in absence of CPT; DT40 Tdp1-/- hTDP1 cells, no CPT, ATP luminescence, 48 h; Potency, µM (highest dose often 46.2 µM), for inactives: at the highest dose activity change, negative = growth inhibition, usual class: inhibitors; 420,000 tested, 15% active; AID 686978, 2013; note: % is set by controls: 0 for no effect and ±100 for the full control effect; nearly all actives have a fitted effect of over 55% in size
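Stably hTDP1-transfected Tdp1-null chicken DT40 cells were treated with library compounds minus camptothecin and grown for at least 48 hr at 37 °C, after which cellular ATP was quantified by luminescence.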
HT1080-NT tox – kills 2HG-producing HT-1080-NT fibrosarcoma cells. HT-1080-NT fibrosarcoma viability, CellTiter-Glo ATP luminescence, 48 h. Potency, µM (titrated, usually from 46.1 µM), for the others: at the top dose activity, negative = less viability, hits mostly cytotoxic. 360,000 tested, 1.6% active. AID 686970;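 note: NT is the 2HG producing partner of a matched IDH1 knockdown line; 0% = DMSO-treated cells and -100% = media-only wells without cells; nearly all actives have a fitted effect of over 55% in size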
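Read-out is CellTiter-Glo luminescence after 10 minutes at room temperature, following 48 hours' compound treatment of HT-1080-NT cells (750 cells/well, RPMI, 5% FBS, 37 degrees C).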
HepG2 tox – HepG2 cytotoxicity, counter-screen for TGF-b inhibitors; HepG2 CAGA-GFP viability, ATP luminescence, 18 h; Potency, µM (titrated, usually from 46.1 µM), for the others: at the highest dose activity change, negative = cytotoxicity, most hits filed as cytotoxic; 410,000 tested, 0.76% active
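CellTiter-Glo luminescence gave cytotoxicity after 18 hours at 37 degrees C. The cells were HepG2 CAGA-GFP in 1% FBS DMEM, stimulated with 500 pg/mL TGF-beta after compound addition. %Activity was normalised to no-cell wells (complete cell-killing) and DMSO (no toxicity), and curves were fitted and classified.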
TGFb inhibitor – inhibitors of TGF-b signaling. HepG2 CAGA-GFP TGF-b/SMAD3 reporter, GFP fluorescence, 18 h; TGF-beta stimulated, 500 pg/mL final. Potency, µM (highest dose often 46.1 µM), inactives show at the highest dose activity, negative = inhibition, hits mostly inhibitors. 410,000 tested, 1.2% active; note: % is set by controls: 0 for no effect and ±100 for the full control effect; nearly all actives have a fitted effect of over 65% in size
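GFP signal (ex488/em500-530) from TGF-beta-stimulated HEPG2 CAGA-GFP cells, 500 pg/mL final, 18 h at 37 degrees C in DMEM plus 1% FBS, normalized to unstimulated and DMSO-stimulated controls.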
HT1080 IDH1KD tx – HT-1080 IDH1 knockdown cell toxicity (counter line). HT-1080 IDH1 knockdown viability, ATP luminescence, 48 h. Potency, µM (highest dose often 46.1 µM), inactives show top-dose activity, negative = toxicity, usual class: cytotoxic. 360,000 tested, 2% active;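 note: 0% = DMSO wells and -100% = cell-free medium wells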
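Using the IDH1-knockdown HT-1080 line run in the same batch and compound series as the NT line, viability after 48 h at 37 °C was determined by CellTiter-Glo luminescence and expressed as % activity.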
Active calls of the source: *; ? = inconclusive; / = no result given; [ ] = another dose, or the depositor's remark. Only some compounds are listed: those with a hit (about 17% of all), similar ones and a draw of the others. Calls come from the whole dose curve; as a rule, active = well fitted curve in the direction sought with a large enough effect; inconclusive = small, poorly fitted or top-dose-only effect, or another doubt; inactive = no such curve, though single readings can be large; an effect the other way counts as inactive or inconclusive. Potency is the fitted concentration of half-maximal effect.

SMILES	TDP1 cell CPT	DT40 TDP1 no CPT	HT1080-NT tox	HepG2 tox	TGFb inhibitor	HT1080 IDH1KD tx
CCCCN(CC)CCNC(=O)c1cc2c(=O)[nH]c3ccc(C)cc3c2s1	?	?	16µM*	-71%	?	18µM*
O=C(Nc1cccc(-c2nc3ccccc3[nH]2)c1)c1c(F)cccc1F	15µM*	10µM*	/	-32%	?	/
O=C(/C=C/c1ccccc1[N+](=O)[O-])Nc1cc(S(=O)(=O)N2CCOCC2)ccc1N1CCOCC1	2%	3%	5%	-22%	-20%	0%
C/C(=N\Nc1ccccn1)c1ccc(N2CCOCC2)cc1	?	?	4%	-30%	-18%	1%
CCc1noc(C)c1C(=O)OC(C)C(=O)c1c(C)[nH]c2ccccc12 (configuration not stated)	16µM*	?	-12%	-28%	1%	-18%
COc1cccc(/C=N/NC(=O)c2nnn(-c3nonc3N)c2CN(C)C2CCCCC2)c1	?	?	8%	3%	1%	4%
COc1ccc(CNC(=O)c2ccccc2SCC(=O)N2CCCC2)cc1OC	2%	-7%	-11%	-11%	-22%	-4%
Cc1ccc(NC(=O)c2sc(N)nc2C)cc1	-3%	11%	15%	-8%	4%	9%
Cc1ccc(C2(C)NC(=O)N(CC(=O)NCCN3C(=O)S/C(=C\c4cccnc4)C3=O)C2=O)cc1 (configuration not stated)	?	-25%	-9%	3%	-4%	-6%
Brc1cccc(-c2nc3cccnc3nc2-c2cccc(Br)c2)c1	?	16µM*	15%	-4%	-8%	13%
CCCNC(=O)C1(C)CCCN(Cc2ccc(C(=O)OCC)o2)C1 (configuration not stated)	?	?	21%	1%	4%	4%
Cc1ccccc1C(=O)Nc1c(C)nc2ccccn2c1=O	-18%	0%	/	-12%	-3%	/
CCOC(=O)N1CCN(c2c(NCc3ccccc3Cl)c(=O)c2=O)CC1	18µM*	29µM*	?	-15%	-24%	-29%
S=c1nc(Cc2ccccc2)[nH]c2ccccc12	26µM*	?	9%	4%	1%	-1%
C/C(=N/NC(=O)c1cccc(C)c1)c1c(O)cc(C)oc1=O	?	23µM*	-5%	-3%	27%	-2%
COc1ccc(NS(=O)(=O)c2cc3[nH]c(=O)c(=O)[nH]c3cc2C)cc1OC	2%	-8%	/	-1%	-12%	/
CCOc1ccc(-n2c(=O)c3c(C)c(C)sc3n(Cc3ccc(C(C)(C)C)cc3)c2=O)cc1	21µM*	?	/	-12%	13%	/
Cc1ccc(C)c(NC(=O)CCC(=O)N2CCOc3ccccc32)c1	-3%	-16%	0%	-19%	-6%	3%
CC(Nc1nc(-c2ccc(F)cc2)cs1)c1nc2cc(C(F)(F)F)ccc2n1CCCO (configuration not stated)	?	16µM*	-28%	-30%	?	-15%
c1ccc(-n2c3ccccc3c3ccccc32)cc1	?	?	19%	-5%	-1%	-2%
c1ccc(-c2nc3ccccc3o2)nc1	-2%	-21%	6%	-2%	?	8%
Cc1ccc(C)c(N2CCN(C(=O)c3cc(S(=O)(=O)N4CCCCCC4)cn3C)CC2)c1	?	?	/	-3%	?	/
Cc1noc2ncnc(Sc3ccc(Br)cc3)c12	2.6µM*	9.2µM*	-7%	-31%	?	?
CCOc1ccc(/C=C/c2nc(C#N)c(NC3CCCCC3)o2)cc1	?	?	/	6%	-20%	/
CC(C)CNc1ncnc2c1ncn2[C@H]1CN(C2CCCC2)C[C@@H](CO)O1	-23%	?	13%	0%	7%	28%
SMILES	TDP1 cell CPT	DT40 TDP1 no CPT	HT1080-NT tox	HepG2 tox	TGFb inhibitor	HT1080 IDH1KD tx
Fc1ccccc1N1CCN(c2c3c(nc4nncn24)CCC3)CC1	?	21µM*	/	-15%	-19%	/
CN1CCN(Cc2cccc(Oc3ccccc3)c2)CC1	-14%	?	12%	-3%	-8%	0%[9.24 µM]
O=C(Nc1ccccc1)c1cc(C2COCCN2C(=O)CCCc2ccccc2)on1 (configuration not stated)	?	?	2%	-18%	-26%	6%
C=CCn1c(SCc2c(C)noc2C)nc2sc3c(c2c1=O)CCCC3	18µM*	?	-19%[9.24 µM]	-19%	7%	?
Cc1cc(C2=NNC(=NC3CCCCC3)SC2)c(C)n1-c1c(C)n(C)n(-c2ccccc2)c1=O	-5%	?	-16%	-13%	-29%	-18%
O=c1nc2s/c(=C\c3ccc(-c4ccccc4[N+](=O)[O-])o3)c(=O)n2nc1-c1ccccc1	2%	-7%	-6%	7%	2%	0%
COC(=O)c1c(N)n(-c2ccc(NC(C)=O)cc2)c2nc3ccccc3nc12	23µM*	21µM*	9%	7%	3%	10%[9.24 µM]
Cc1[nH]c2c(Br)cccc2c1[C@H]1[C@@H](CC#N)C1(C)C	16µM*	?	?	-17%	?	?
CCOC(=O)c1[nH]c(C)c(CCC(=O)Nc2ccc(N(CC)CC)cc2C)c1C	23µM*	21µM*	/	-18%	-10%	/
O=C(C1CCC1)N1CCCc2cc(S(=O)(=O)N3CCN(c4ccccc4)CC3)ccc21	18µM*	?	0%	-12%	?	0%
Cc1ccc2c(c1)C(c1ccc(F)cc1)N(C(=O)COc1ccc(Cl)cc1Cl)CC(=O)N2 (configuration not stated)	21µM*	?	/	-37%	?	/
